# PubChem BioAssay
# Records with an inconclusive call do not appear. Active and inactive are the calls of the source.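 The calls were made as follows, unless noted: active = GFP response, as percent of the DMSO control, above the screen-wide mean plus 3 SD, about 139; inconclusive = no response measured because the compound's own fluorescence interfered; inactive = the rest.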
# Assays:
# [1] = yeast TOR pathway RPL19A-GFP modulators, primary screen, cell-based, S. cerevisiae, multiplex flow cytometry (AID 1862; in the data active = percent of DMSO control GFP below about 86%;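 also: lower values mimic rapamycin by blocking the RPL19A rise seen in DMSO cells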); conditions: S. cerevisiae RPL19A-GFP strain, flow cytometry fluorescence, 3 h; at 10 µM; stronger effect = lower value
# [2] = modulators of MEP2-GFP levels in yeast, primary screen, S. cerevisiae, multiplex flow cytometry (AID 1867);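 also: median GFP channel fluorescence of barcode-gated MEP2-GFP cells measured by flow cytometry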; conditions: S. cerevisiae MEP2-GFP strain, 3 h, at 10 µM, stronger effect = higher value, 100% means same as DMSO wells
# [3] = modulators of CIT2-GFP expression in yeast, primary screen, S. cerevisiae, GFP fusion, multiplex flow cytometry (AID 1870;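 active = percent response above a set limit, the screen-wide mean plus 3 SD, cut at about 130% in these data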;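 also: barcoded CIT2-GFP strain pooled with four other GFP strains with rapamycin as positive control; median GFP fluorescence per well over plate mean of DMSO wells so 100% = DMSO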); conditions: 3 h, at 10 µM, stronger effect = higher value
# [4] = modulators of LAP4-GFP expression in yeast, primary screen, S. cerevisiae, multiplex flow cytometry (AID 1873;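 active = GFP signal, as percent of the solvent control, above the screen mean plus 3 SD, about 149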); conditions: 3 h, at 10 µM, stronger effect = higher value
# [5] = modulators of AGP1-GFP expression in yeast TOR pathway, primary screen, cell-based, multiplex flow cytometry, S. cerevisiae (AID 1887;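 active = GFP signal above the screen-wide mean plus 3 SD, that is over about 124.5% of the solvent control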;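 also: AGP1-GFP fusion strain of S. cerevisiae within a five-strain barcoded multiplex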); conditions: 3 h, at 10 µM, stronger effect = higher value
# [6] = inhibitors of CD8+ T cell-vesicle binding, pilot screen, LFA-1/ICAM-1 modulator project, MLPCN validation set, flow cytometry (AID 2523;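 active = response below a set limit, under 55% cells CD8-positive and vesicle-bound, and CD8 cells' 90th-percentile brightness under 279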;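 as to vesicle binding response: mean PE anti-B7-1 fluorescence of CD8+ cells relative to row control; 100% = QL9-loaded vesicles with DMSO vehicle in the same plate row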); conditions: 2C mouse CD8+ T cells, at 7 µM, stronger effect = lower value; double positive events: measured here: CD8+/vesicle+ event percentage
# [7] = molecular target: Integrin beta-1 (Homo sapiens) + Integrin alpha-4 (Homo sapiens) (UniProt P13612+P05556); assay: inhibition of HUTS-21 binding to VLA-4, pilot screen, VLA-4 allosteric modulator project, U937 cells, HUTS-21 mAb, flow cytometry, validation set (AID 2674;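 active = inhibition above 50%, about 3 SD of the validation set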;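 also: antibody binding induced by the VLA-4 ligand LDV present at three times its Kd; 0% = LDV ligand with antibody and no compound and 100% = antibody without LDV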); conditions: HUTS-21 LIBS mAb binding, at 6.7 µM, stronger effect = higher value, binding induced by LDV ligand
# [8] = superoxide lowering in aged yeast cells, pilot screen, validation compound set (AID 2706;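 active = superoxide response below 65% of plate, a cut near 3 SD across the whole screen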;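 also: yeast exposed to compound for one week at 30 degrees C before staining; 100% = mean of all compound wells on the same plate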); conditions: S. cerevisiae aging, superoxide DHE fluorescence; at 10 µM; stronger effect = lower value
# [9] = molecular target: Beta-adrenergic receptor kinase 1 (Homo sapiens) (UniProt P25098); assay: GRK2 binders displacing RNA aptamer, biochemical, validation, human GRK2, bead flow cytometry (AID 488806;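 active = aptamer binding inhibition above 30%, about 3 SD of noise from non-fluorescent compounds; inactive = inhibition at or below 30%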); conditions: bead-bound GRK2, FAM-aptamer displacement, at 10 µM, stronger effect = higher value
# [10] = molecular target: Beta-2 adrenergic receptor (Homo sapiens) (UniProt P07550); assay: beta2AR agonists driving receptor internalization, pilot screen, cell-based, FAP fluorogen, flow cytometry, validation set (AID 504459;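 active = percent response above 42, roughly 3 SD of non-fluorescent test compounds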;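 also: agonist-driven loss of surface beta2AR via internalization measured by FAP dye flow cytometry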); conditions: Am2.2-beta2AR cells, FAP surface receptor flow cytometry; at 10 µM; stronger effect = higher value
# [11] = molecular target: AP-2 complex subunit beta (Homo sapiens) (UniProt P63010); assay: inhibitors of arrestin peptide binding to AP2, pilot screen, biochemical, validation set, GST-AP2 beads, flow cytometry (AID 504541;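 active = inhibition above 54%, about 3 SD of non-fluorescent compounds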;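 also: AP2 carries R879A mutation and is captured from E. coli lysate; bead-bound FITC arrestin peptide fluorescence measuring arrestin peptide binding to AP2; 0% = DMSO wells and 100% = excess unlabeled arrestin peptide control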); conditions: FITC arrestin peptide, at 10 µM, stronger effect = higher value, AP2 beta2 appendage fragment, R879A mutant
# [12] = yeast V-ATPase proton transport modulators, S. cerevisiae, pHLuorin, HTS validation (AID 504600; in the data active = response above about 15%;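 also: plate controls were DMSO for no effect and reference compound for full effect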); conditions: S. cerevisiae pHLuorin cytosolic pH, at 10 µM, stronger effect = higher value
# [13] = system: anti-desmoglein-3 scFv antibody binding to human DSG3; assay: inhibitors of anti-DSG3 scFv binding to DSG3, pilot screen, biochemical, validation compound set, bead-based, flow cytometry (AID 588368;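 active = binding below the plate cutoff, the plate median minus 3 SD, with a reading above zero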;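 also: signal is the median channel fluorescence of bead-bound GFP antibody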); conditions: Protein G beads, DSG3-Fc, scFv-GFP binding, at 10 µM, stronger effect = lower value
# [14] = inhibitors of fungal efflux pumps CDR1, CDR2, MDR1, pilot screen, validation compound set, multiplex, phenotypic (AID 588506;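 active = efflux inhibition above 0.42, the validation set average plus 4 SD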;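 also: Nile Red retained in cells so higher fluorescence means more efflux inhibition; 0 = negative control wells and 1 = enniatin B 25 µM full block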); conditions: S. cerevisiae pump-expressing triplex, Nile Red efflux flow cytometry; at 10 µM; stronger effect = higher value; the pumps come from Candida albicans
# [15] = molecular target: ATP-binding cassette sub-family B member 6 (Homo sapiens) (UniProt Q9NP58); assay: ABCB6 transporter inhibitors, pilot screen, K562-ABCB6 cells, flow cytometry, validation set (AID 588550;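 active = inhibition above the screen-wide mean plus 3 SD, about 51%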;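 also: 0% = DMSO wells and 100% = benzethonium chloride 70 µM positive control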); conditions: K562-ABCB6 porphyrin accumulation, 1 h, at 10 µM, stronger effect = higher value
# [16] = promoters of myeloid differentiation in arrested cells, primary screen, cell-based, GFP/MAC1 double positive, flow cytometry, validation set (AID 588685;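 active = differentiation response of at least 50%, scaled between solvent and reference control, from cells with both markers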;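 also: compound exposure lasts four days before antibody staining and flow analysis; 0% = DMSO wells and 100% = 5 µM fulvestrant positive control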); conditions: ER-HoxA9 marrow cells, stronger effect = higher value, normalized: vehicle 0, fulvestrant 100
# ATP-binding cassette sub-family B member 6 (Homo sapiens), sequence (Q9NP58 whole entry, looked up): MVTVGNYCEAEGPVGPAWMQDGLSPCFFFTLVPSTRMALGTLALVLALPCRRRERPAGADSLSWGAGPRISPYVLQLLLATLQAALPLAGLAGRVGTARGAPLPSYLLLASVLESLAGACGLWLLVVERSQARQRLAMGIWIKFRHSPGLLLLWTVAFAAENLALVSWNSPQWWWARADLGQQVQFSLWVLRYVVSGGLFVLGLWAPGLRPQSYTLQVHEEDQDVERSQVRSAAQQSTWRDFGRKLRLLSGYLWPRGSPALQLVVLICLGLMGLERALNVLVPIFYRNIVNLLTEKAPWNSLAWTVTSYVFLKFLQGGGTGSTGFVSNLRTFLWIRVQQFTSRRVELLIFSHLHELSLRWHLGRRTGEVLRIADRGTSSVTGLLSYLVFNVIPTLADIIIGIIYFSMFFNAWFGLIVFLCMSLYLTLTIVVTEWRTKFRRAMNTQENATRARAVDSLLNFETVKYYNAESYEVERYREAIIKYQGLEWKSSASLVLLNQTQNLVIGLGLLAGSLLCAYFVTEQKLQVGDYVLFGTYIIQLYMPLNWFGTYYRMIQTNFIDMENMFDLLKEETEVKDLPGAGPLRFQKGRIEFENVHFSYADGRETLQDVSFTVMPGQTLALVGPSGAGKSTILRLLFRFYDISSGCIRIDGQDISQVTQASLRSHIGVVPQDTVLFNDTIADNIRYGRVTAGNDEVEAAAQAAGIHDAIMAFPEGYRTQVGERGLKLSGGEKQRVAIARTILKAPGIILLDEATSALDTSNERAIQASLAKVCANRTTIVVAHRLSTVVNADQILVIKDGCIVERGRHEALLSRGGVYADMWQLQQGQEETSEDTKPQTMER
# Beta-adrenergic receptor kinase 1 (Homo sapiens), sequence (P25098 whole entry, looked up): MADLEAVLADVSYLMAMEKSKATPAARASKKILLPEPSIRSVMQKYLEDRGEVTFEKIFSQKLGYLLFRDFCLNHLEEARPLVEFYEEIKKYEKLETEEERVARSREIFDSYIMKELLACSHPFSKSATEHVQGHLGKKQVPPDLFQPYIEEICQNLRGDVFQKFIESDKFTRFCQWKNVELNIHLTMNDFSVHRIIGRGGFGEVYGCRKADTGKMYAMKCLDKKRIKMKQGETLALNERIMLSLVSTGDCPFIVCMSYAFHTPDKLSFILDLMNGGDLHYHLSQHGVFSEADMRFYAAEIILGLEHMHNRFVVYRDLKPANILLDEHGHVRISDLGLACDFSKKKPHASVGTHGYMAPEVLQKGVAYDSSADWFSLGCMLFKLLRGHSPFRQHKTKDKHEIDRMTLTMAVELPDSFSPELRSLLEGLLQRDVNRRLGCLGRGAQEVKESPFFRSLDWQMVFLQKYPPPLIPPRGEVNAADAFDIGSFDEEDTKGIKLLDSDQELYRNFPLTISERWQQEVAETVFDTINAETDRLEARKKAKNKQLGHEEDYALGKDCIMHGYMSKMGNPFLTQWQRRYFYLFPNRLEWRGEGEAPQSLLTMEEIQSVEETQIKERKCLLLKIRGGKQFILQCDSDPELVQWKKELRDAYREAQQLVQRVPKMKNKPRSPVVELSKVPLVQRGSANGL
# AP-2 complex subunit beta (Homo sapiens), sequence (P63010 whole entry, looked up, the tested form may be a part, one chain of several): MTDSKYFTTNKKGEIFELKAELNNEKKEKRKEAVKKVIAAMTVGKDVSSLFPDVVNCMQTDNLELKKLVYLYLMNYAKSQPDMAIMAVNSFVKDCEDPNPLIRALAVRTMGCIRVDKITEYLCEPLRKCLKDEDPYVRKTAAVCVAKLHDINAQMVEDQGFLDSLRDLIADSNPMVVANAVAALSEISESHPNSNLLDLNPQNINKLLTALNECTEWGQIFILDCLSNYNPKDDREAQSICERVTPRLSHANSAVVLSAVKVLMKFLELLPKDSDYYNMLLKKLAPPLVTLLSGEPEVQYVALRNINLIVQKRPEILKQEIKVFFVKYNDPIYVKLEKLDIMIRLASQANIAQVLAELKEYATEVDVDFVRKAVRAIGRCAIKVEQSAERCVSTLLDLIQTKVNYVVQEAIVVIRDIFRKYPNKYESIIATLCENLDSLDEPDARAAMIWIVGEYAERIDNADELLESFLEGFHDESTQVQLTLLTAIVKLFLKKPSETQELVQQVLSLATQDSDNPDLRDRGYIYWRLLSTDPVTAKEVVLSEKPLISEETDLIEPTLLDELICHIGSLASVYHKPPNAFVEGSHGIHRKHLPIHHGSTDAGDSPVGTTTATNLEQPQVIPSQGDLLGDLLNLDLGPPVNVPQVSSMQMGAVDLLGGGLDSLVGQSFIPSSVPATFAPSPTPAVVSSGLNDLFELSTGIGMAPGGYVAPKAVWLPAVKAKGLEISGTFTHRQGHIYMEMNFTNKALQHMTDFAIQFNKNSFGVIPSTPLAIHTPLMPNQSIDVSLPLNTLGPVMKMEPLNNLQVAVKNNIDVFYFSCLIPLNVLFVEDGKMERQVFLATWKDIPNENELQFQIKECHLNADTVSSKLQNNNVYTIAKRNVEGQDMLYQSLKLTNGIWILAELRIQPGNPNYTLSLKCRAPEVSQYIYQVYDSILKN
# Beta-2 adrenergic receptor (Homo sapiens), sequence (P07550 whole entry, looked up): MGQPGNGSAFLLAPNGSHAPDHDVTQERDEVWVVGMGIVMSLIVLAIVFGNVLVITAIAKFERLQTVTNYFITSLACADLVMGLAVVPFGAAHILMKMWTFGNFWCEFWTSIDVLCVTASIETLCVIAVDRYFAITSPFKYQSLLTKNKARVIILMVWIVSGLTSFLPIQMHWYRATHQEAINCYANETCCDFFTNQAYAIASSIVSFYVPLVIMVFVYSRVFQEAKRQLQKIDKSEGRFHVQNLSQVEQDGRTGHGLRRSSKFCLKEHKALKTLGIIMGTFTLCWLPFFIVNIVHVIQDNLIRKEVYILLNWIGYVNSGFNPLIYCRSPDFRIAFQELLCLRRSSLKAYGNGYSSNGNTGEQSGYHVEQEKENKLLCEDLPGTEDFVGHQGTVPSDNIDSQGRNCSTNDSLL
# Integrin beta-1 (Homo sapiens) + Integrin alpha-4 (Homo sapiens), sequence (P05556 whole entry, looked up): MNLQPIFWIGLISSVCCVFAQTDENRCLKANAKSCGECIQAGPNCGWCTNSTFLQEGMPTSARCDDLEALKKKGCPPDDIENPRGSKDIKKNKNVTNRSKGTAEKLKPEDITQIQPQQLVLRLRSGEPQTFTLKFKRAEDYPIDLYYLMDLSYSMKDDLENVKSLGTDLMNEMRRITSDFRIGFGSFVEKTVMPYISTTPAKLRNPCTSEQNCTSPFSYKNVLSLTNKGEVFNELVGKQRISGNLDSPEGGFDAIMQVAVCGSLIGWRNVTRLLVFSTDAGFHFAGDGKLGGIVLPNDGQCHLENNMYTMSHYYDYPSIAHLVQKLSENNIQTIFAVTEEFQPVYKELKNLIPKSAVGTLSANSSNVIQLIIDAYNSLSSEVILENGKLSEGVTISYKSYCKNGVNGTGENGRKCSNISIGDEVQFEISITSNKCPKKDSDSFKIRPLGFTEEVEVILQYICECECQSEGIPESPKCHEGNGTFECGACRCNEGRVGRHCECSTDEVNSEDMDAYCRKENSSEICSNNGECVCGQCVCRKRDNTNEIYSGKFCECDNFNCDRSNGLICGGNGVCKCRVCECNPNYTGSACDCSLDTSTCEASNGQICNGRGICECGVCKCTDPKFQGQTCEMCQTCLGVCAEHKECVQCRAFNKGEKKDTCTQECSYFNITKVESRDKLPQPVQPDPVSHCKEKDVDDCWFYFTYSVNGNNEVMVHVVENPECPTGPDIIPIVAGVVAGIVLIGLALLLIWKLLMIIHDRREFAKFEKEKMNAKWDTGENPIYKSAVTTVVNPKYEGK
# Integrin beta-1 (Homo sapiens) + Integrin alpha-4 (Homo sapiens), sequence (P13612 whole entry, looked up): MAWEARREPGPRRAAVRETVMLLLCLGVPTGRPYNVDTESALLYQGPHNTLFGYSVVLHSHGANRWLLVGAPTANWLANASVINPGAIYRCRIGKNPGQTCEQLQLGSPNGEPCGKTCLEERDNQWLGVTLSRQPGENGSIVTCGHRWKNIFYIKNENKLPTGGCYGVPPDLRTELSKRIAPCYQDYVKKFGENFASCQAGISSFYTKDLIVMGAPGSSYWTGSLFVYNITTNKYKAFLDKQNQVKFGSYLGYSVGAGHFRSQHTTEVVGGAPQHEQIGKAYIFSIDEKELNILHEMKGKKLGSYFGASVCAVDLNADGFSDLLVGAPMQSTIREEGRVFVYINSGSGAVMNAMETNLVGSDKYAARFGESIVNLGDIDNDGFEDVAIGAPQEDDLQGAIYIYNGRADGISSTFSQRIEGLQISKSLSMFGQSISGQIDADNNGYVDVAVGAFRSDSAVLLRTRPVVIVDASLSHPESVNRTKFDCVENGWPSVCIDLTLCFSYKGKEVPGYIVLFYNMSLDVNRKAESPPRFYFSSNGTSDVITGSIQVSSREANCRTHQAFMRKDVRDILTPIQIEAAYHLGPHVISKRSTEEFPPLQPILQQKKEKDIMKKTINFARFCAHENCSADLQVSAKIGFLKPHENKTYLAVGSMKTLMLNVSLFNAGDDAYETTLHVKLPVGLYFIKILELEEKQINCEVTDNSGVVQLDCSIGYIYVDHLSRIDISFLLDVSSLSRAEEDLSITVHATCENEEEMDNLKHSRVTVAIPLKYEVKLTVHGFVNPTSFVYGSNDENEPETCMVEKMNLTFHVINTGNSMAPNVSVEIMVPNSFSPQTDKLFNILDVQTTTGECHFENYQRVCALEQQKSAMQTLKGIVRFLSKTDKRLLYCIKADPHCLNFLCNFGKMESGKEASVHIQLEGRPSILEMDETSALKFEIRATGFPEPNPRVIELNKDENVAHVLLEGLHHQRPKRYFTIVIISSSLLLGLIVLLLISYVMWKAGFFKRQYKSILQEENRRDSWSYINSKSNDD
SMILES,percent of DMSO control GFP [1],GFP response vs DMSO [2],percent response of DMSO control [3],GFP response vs DMSO [4],"GFP response, % of DMSO [5]",double positive events [6] [%],vesicle binding response [6],inhibition [7],superoxide response (% of plate) [8],aptamer binding inhibition [9],response [10],inhibition [11],response [12],binding (% of control) [13],efflux inhibition (fraction of control) [14],inhibition [15],differentiation response [16]
Cc1cc(=O)oc2cc(OC(C)C(=O)NCC3CCCO3)ccc12 (stereo not drawn),101% (inactive),99.6% (inactive),104% (inactive),106% (inactive),102% (inactive),68.8,554% (inactive),-14.1% (inactive),91.7% (inactive),3% (inactive),-0.14% (inactive),-3.92% (inactive),0.04% (inactive),96.8% (inactive),-0.28 (inactive),5% (inactive),-7.2% (inactive)
Cc1cc(O)c(C(C)C)cc1C1(c2cc(C(C)C)c(O)cc2C)OC(=O)c2ccccc21,104% (inactive),107% (inactive),104% (inactive),120% (inactive),108% (inactive),61.7,219% (inactive),43.2% (inactive),88.7% (inactive),-2% (inactive),3.1% (inactive),62.6% (active),-4.85% (inactive),101% (inactive),-0.09 (inactive),5% (inactive),15.7% (inactive)
O=C(Oc1ccccc1)Oc1ccc2c(c1)oc(=O)c1ccccc12,96.3% (inactive),126% (inactive),106% (inactive),90.2% (inactive),102% (inactive),60.1,230% (inactive),-6.15% (inactive),78.2% (inactive),2% (inactive),4.41% (inactive),4.7% (inactive),0.05% (inactive),94.7% (inactive),0.34 (inactive),4% (inactive),8.19% (inactive)
COC(=O)C1=C(C)N(Cc2ccco2)C(=O)/C1=C\c1ccc([N+](=O)[O-])cc1,102% (inactive),103% (inactive),97.8% (inactive),95.3% (inactive),96.2% (inactive),66.2,232% (inactive),-274% (inactive),112% (inactive),-4% (inactive),15.1% (inactive),43.9% (inactive),-6.06% (inactive),205% (inactive),0.18 (inactive),-55% (inactive),42.3% (inactive)
C=C1C2(C(=O)Nc3ccc(SC(F)F)cc3)CCC(C2)C1(C)C (stereo not drawn),103% (inactive),99.3% (inactive),105% (inactive),96% (inactive),100% (inactive),66.3,1190% (inactive),1.62% (inactive),82.1% (inactive),1% (inactive),-6.87% (inactive),-6.22% (inactive),1.62% (inactive),101% (inactive),-0.29 (inactive),7% (inactive),2.2% (inactive)
COc1ccc(C2=NOC(COc3ccc4c(C)cc(=O)oc4c3)C2)c(OC)c1 (stereo not drawn),99% (inactive),94.6% (inactive),96% (inactive),116% (inactive),91.3% (inactive),62.4,171% (inactive),-11.8% (inactive),99.1% (inactive),4% (inactive),12.7% (inactive),2.4% (inactive),1.1% (inactive),95.6% (inactive),0.04 (inactive),10% (inactive),3.45% (inactive)
CC(C)OC(=O)C1C(=O)CC(C)(O)C(C(=O)OC(C)C)C1c1cccc(O)c1 (stereo not drawn),105% (inactive),99.7% (inactive),105% (inactive),101% (inactive),114% (inactive),55.9,278% (inactive),-18.5% (inactive),85.3% (inactive),-5% (inactive),6.25% (inactive),29.4% (inactive),-3.54% (inactive),99.8% (inactive),-0.22 (inactive),-13% (inactive),-11.9% (inactive)
Clc1ccc2c(c1)CCc1cccnc1C2=C1CCNCC1,101% (inactive),109% (inactive),104% (inactive),93.3% (inactive),97% (inactive),63.9,1240% (inactive),3.7% (inactive),98.7% (inactive),3% (inactive),16.1% (inactive),13.9% (inactive),1.57% (inactive),103% (inactive),-0.17 (inactive),-15% (inactive),-4.64% (inactive)
COc1ccc(C(=O)COc2ccc(F)cc2)c(O)c1,106% (inactive),98.3% (inactive),106% (inactive),96% (inactive),97.6% (inactive),60.6,253% (inactive),-7.72% (inactive),86.7% (inactive),1% (inactive),-9.67% (inactive),1.75% (inactive),2.77% (inactive),94.5% (inactive),-0.04 (inactive),1% (inactive),1.22% (inactive)
